RORg inh: blocks mouse ROR gamma transcriptional activity; P51450; Drosophila S2 Gal4-RORgamma UAS-luciferase reporter, 20 h; Potency, µM (titrated, usually from 53.6 µM), for the others: top-dose activity change, negative = inhibition, most hits filed as inhibitors; 310,000 tested, 5.4% active; note: potency is the fitted concentration of half-maximal effect; nearly all actives have a fitted effect of over 60% in size
Target sequence (P51450 whole entry, looked up, the tested form may be a part): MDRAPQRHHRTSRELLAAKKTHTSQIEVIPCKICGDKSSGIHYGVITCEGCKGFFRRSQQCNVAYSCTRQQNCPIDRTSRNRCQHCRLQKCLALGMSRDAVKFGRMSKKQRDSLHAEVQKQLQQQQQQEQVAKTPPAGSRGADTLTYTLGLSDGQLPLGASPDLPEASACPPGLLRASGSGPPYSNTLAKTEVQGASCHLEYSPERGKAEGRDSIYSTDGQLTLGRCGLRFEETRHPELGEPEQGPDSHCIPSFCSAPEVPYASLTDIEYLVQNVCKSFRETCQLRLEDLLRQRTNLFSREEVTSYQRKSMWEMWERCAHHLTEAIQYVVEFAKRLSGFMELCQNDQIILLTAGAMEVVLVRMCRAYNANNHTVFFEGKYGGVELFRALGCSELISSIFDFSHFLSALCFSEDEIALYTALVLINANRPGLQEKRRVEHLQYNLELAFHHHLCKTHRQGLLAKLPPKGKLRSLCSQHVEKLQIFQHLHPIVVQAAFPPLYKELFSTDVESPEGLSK
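Read-out: Photinus luciferase luminescence; inhibitors lower reporter signal. Insect Schneider cells with Gal4-ROR gamma fusion under metallothionein promoter, UAS reporter; 700 uM final copper sulfate induction, 20 hr, ambient temperature.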
TDP1 cell noCPT: qHTS for Inhibitors of human tyrosyl-DNA phosphodiesterase 1 (TDP1): qHTS in cells in absence of CPT | DT40 Tdp1-/- hTDP1 cells, no CPT, ATP luminescence, 48 h | Potency, µM (titrated, usually from 46.2 µM), without a hit: at the highest dose activity change, negative = growth inhibition, most hits filed as inhibitors | 420,000 tested, 15% active | AID 686978, 2013; note: potency is the fitted concentration of half-maximal effect; nearly all actives have a fitted effect of over 55% in size
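DT40 Tdp1-/-;hTDP1 cells, no CPT (DMSO vehicle only), 400 cells/well; compounds pin-transferred; ≥48 hr, 37 °C; CellTiter-Glo 30 min RT dark, luminescence read.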
ELG1 DNA repair: inhibitors of ELG1-dependent DNA repair in HEK293T cells; HEK293T ELG1-luciferase reporter, luminescence, 16 h; DNA damage induced by 5-fluorouridine; Potency, µM (top dose mostly 46.1 µM), without a hit: top-dose activity change, negative = inhibition, usual class: inhibitors; 330,000 tested, 2.3% active; note: potency is the fitted concentration of half-maximal effect; nearly all actives have a fitted effect of over 55% in size
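HEK293T cells expressing luciferase-tagged ELG1 (2,000/well) received 5-Fluorouridine plus compound or DMSO for 16 hr at 37 °C. Luciferase was read by ONE-Glo luminescence after 30 min at room temperature.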
VP16 counter: counter-screen for ROR gamma inhibitors: Gal4-VP16 reporter. Drosophila S2 Gal4-VP16 UAS-luciferase, luminescence, 20 h. AID 2546. 310,000 tested, 3.5% active. Potency, µM (top dose mostly 53.6 µM), for inactives: at the highest dose activity, negative = inhibition, hits mostly inhibitors;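 note: Gal4-VP16 expression switched on by copper sulfate through the metallothionein promoter; potency is the fitted concentration of half-maximal effect; nearly all actives have a fitted effect of over 50% in size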
IL1B secr inh: inhibitors of inflammasome signaling (IL-1 beta secretion). AID 743279. THP-1 LPS/ATP IL-1B secretion, AlphaLISA, 16 h; hits give low values. activity change, % at 57.5 µM. 360,000 tested, 4.7% active; in the data active = activity change below about -50%; inconclusive = mostly about -30% to -49%
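THP-1 cells pretreated 1 hr with compounds (up to 57.5 uM final), then stimulated with LPS (250 ng/mL final) plus ATP (1.25 mM final); secreted IL-1B measured by AlphaLISA after 16 hr, decreased signal indicating inhibition.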
DT40 TDP1 CPT: DT40-hTDP1 cell growth loss with CPT. Potency, µM (doses to about 46.2 µM), for inactives: at the highest dose activity change, negative = growth inhibition, usual class: inhibitors. chicken DT40 Tdp1-/-;hTDP1 cells + 20 nM CPT, ATP luminescence, 48 h. 420,000 tested, 12% active; note: potency is the fitted concentration of half-maximal effect; nearly all actives have a fitted effect of over 55% in size
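Cell growth measured by CellTiter-Glo luminescence after a minimum 48 h, 37 C compound exposure with 20 nM CPT in Tdp1-knockout DT40 cells stably expressing hTDP1, seeded 400/well; qHTS titration format.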
* hit, by the source's call; ? = inconclusive; nt = no result shown; [ ] = dose if it differs, or a comment. Hits are enriched below; roughly 21% of the tested compounds scored in any of these assays. Unless noted, calls come from the whole dose curve; as a rule, active = well fitted curve in the direction sought with a large enough effect; inconclusive = small, poorly fitted or top-dose-only effect, or another doubt; inactive = no such curve, though single readings can be large; an effect the other way counts as inactive or inconclusive. % is set by controls: 0 for no effect and ±100 for the full control effect.

SMILES	RORg inh	TDP1 cell noCPT	ELG1 DNA repair	VP16 counter	IL1B secr inh	DT40 TDP1 CPT
CC(=NNC(=S)Nc1cccc(Cl)c1)c1ccccn1	nt	0.0206µM*	nt	nt	-88.1*	0.082µM*
COc1ccc(NC(=O)c2ccc3c(c2)OCO3)cc1S(=O)(=O)N1CCOCC1	nt	2.0%	?	nt	-1.8	11.9%
CCCNC(=S)N1CCN(c2nc(-c3cccc(OC)c3)cs2)CC1	-9.0%	?	10.9%	-22.0%	-58.6*	?
COC(=O)c1ccc(C2C(C#N)=C(N)Oc3cc(O)ccc32)cc1 (configuration not stated)	34.5%	-14.5%	-11.2%	4.0%	-0.5	-8.5%
Cc1cc2cc(CN(Cc3ccco3)C(=S)NCC3CCCO3)c(=O)[nH]c2cc1C (configuration not stated)	?	20.6µM*	?	?	-62.6*	?
C/C(O)=C(\N=Nc1cc(C)ccc1O)C(N)=O	?	20.6µM*	4.3%	-8.9%	30.2	?
O=C(Nc1ccc(Cl)c(S(=O)(=O)N2CCOCC2)c1)c1ccc2c(c1)OCO2	nt	?	6.51µM*	nt	?	?
COc1cc(/C=N/NC(N)=S)ccc1OCC(=O)Nc1ccc(C)c(C)c1	11.2µM*	?	nt	?	-14.8	?
CCN(CC)CCOC(=O)C(Cc1ccco1)Cc1cccc2ccccc12 (configuration not stated)	nt	?	nt	nt	-57.1*	?
OCCC1CN(Cc2cccn2-c2nccs2)CCN1Cc1ccc(F)c(F)c1 (configuration not stated)	-3.5%	18.4µM*	2.8%	-6.0%	-6.2	13µM*
COc1ccc(C(=O)NCCCOC(C)C)cc1OC1CCN(C(C)=O)CC1	3.8%	2.1%	?	0.8%	5.0	8.4%
CC(C)c1ccc(NC(=O)c2cc(S(=O)(=O)NCc3ccccc3Cl)ccc2F)cc1	nt	9.2µM*	nt	nt	nt	6.51µM*
CC(C)c1cc(C(=O)N/N=C/C=C/c2ccccc2)n[nH]1	?	9.4%	-4.0%	20µM*	?	12.7%
CCCN(CC(=O)Nc1ccccc1C)C(=O)Cc1c(C)nc2ccccc2c1C	nt	-1.4%	-8.6%	nt	12.9	-0.4%
Cc1ccc([C@H]2N[C@]3(CCCN(Cc4ccc(Cl)cc4)C3=O)[C@H]3C(=O)N(C)C(=O)[C@@H]23)cc1	nt	?	nt	nt	15.8	?
S=C(NCc1ccccn1)Nc1cccc(Cl)c1	6.31µM*	?	0.0%	12.6µM*	-18.4	?
O=C(Nc1cc(F)ccc1F)c1ccc(-n2cncn2)c([N+](=O)[O-])c1	nt	-1.6%	-1.2%	nt	-6.0	-22.2%
CCCCN1C(=O)C(CC(=O)NCc2ccco2)CC(C(=O)N(C(C)C)C(C)C)=C1C (configuration not stated)	nt	-1.2%	nt	nt	?	-0.3%
Cc1ccc(Nc2nc(Nc3ccc(Cl)cc3)nc(N3CCOCC3)n2)cc1	nt	17.8µM*	nt	nt	nt	11.2µM*
CCCCCCC[N+](CC)(CC)CCCCc1ccc(Cl)cc1	25.4%[16.9 µM]	0.206µM*	?	0.5%[17 µM]	?	0.651µM*
C=C[C@](C)(CC[C@@]1(C)C(C)CC(OC2OC(C)C(OC3OC(COC(C)=O)C(O)C(O)C3O)C(O)C2O)[C@@]2(C)C(C)=CCCC12)OC1OC(C)C(O[C@@H]2O[C@@H](C)C(O)C(O)[C@H]2O)C(O)C1O (some centres not stated)	nt	-0.1%	?	nt	-14.3	3.7%
Cc1cc(NC(=O)c2noc3c2CCCC3)n(-c2ccccc2)n1	1.2%	-22.4%	-1.4%	8.0%	4.9	?
O=C1NC(=O)N2CCSC2(Cc2ccccc2)N1 (configuration not stated)	nt	-21.4%	nt	nt	-18.7	?
COc1ccc(OCCOC(=O)CNC(=O)c2ccc(F)cc2)cc1	nt	3.6%	nt	nt	33.1	-0.2%
Cc1ncc(CO)c(/C=N/Nc2ccc(C(F)(F)F)cn2)c1O	?	3.66µM*	?	15.8µM*	62.7	4.11µM*
SMILES	RORg inh	TDP1 cell noCPT	ELG1 DNA repair	VP16 counter	IL1B secr inh	DT40 TDP1 CPT
Cc1ccc(NC(=O)CSCC(=O)Nc2cccc(S(=O)(=O)N3CCCCCC3)c2)cc1	nt	?	?	nt	-21.1	20.6µM*
O=C(Nc1nn[nH]n1)c1cccc([N+](=O)[O-])c1	5.2%	-9.4%	11.1%	-2.6%	15.4	15.7%
O=C(Nc1cccc(S(=O)(=O)N2CCCCC2)c1)Nc1ccc(Cl)cc1Cl	7.1%[10 µM]	?	?	?	-86.9*	?
O=C(Nc1ccc(Cl)cc1)Nc1nnc(SCc2ccc(Cl)cc2)s1	22.9%	-13.8%	-23.2%	-0.9%	-11.7	-10.3%
C[C@]12c3[nH]c4ccccc4c3CCN1C(=O)C(CC(=O)NCCC1=CCCCC1)C[C@@H]2C(=O)N1CCCCC1 (some centres not stated)	nt	-23.2%	25.5%	nt	31.6	-5.2%
NC(CS(=O)O)C(=O)O (configuration not stated)	nt	-0.3%	nt	nt	13.9	18.0%
CSc1ncnc2c1ncn2CCCNCCCc1ccccc1	nt	8.4%	nt	nt	-16.5	5.9%
Cc1ccc(CSCCNC(=O)c2ccccc2)cc1	24.8%	-36.1%	-5.9%	4.8%	2.7	-21.0%
Cc1ccc(NC(=O)CSc2nccn2Cc2ccc3c(c2)OCO3)c(C)c1	nt	-1.5%	nt	nt	nt	-14.2%
CCOc1ccc(NC(C)=O)cc1	0.2%	1.9%	13.3%	-3.2%	10.4	?
CCOC(=O)C(=O)Nc1nnc2n1CCS2	nt	-6.8%	nt	nt	nt	8.6%
CCn1c2ccccc2c2cc(CN3CCN(C(=O)c4ccco4)CC3)ccc21	?	23.1µM*	?	?	-2.5	?
Cc1ncc2c(c1CNC(=O)c1ccc3c(c1)OCO3)CCN(C(=O)c1cnsn1)C2	nt	-1.7%	nt	nt	nt	6.3%[9.04 µM]
CC(OC(=O)C1CCN(S(=O)(=O)c2ccc3c(c2)OCCO3)CC1)C(=O)NC1(C#N)CCCCC1 (configuration not stated)	nt	0.3%	nt	nt	19.3	-20.8%
CCCCOc1ccccc1Cn1c(=O)oc2ccccc21	-2.2%	?	-11.1%	-4.3%	0.0	2.3%
COc1ccc(/C=C/C(=O)Nc2ccncc2)cc1OC	31.6%	-23.5%	5.1%	2.8%	-21.8	-19.5%
CC(C)n1cnc(S(=O)(=O)N2CCCC(C(=O)NCc3ccccc3Cl)C2)c1 (configuration not stated)	nt	-21.0%	nt	nt	nt	-23.6%

Screening results as filed in PubChem.
